Results published in PubChem BioAssay (NCATS).
Records with an inconclusive call do not appear. Unmarked numbers belong to inactive results. The source made the active and inactive calls. Calls come from the whole dose curve; as a rule, active = well fitted cell-killing curve with a large enough effect; inconclusive = small, poorly fitted or top-dose-only effect, or effect the other way; inactive = no such curve, though single readings can be large or run the other way.

assay: Viability qHTS for spleen associated tyrosine kinase inhibitor (SYKi) naive MV4-11 cells (AID 1963823); conditions: MV4-11 AML viability, CellTiter-Glo luminescence, 72 h; series mostly up to 45 µM; viability (% of control): at the top concentration; note: nearly all actives have a fitted effect of over 40% in size
Method in brief: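 Compounds were dispensed acoustically onto plates, MV4-11 cells (SYKi-naive) added at 500 per well, and plates incubated 72 hr at 37 C. CellTiter-Glo was added and luminescence measured after 10 min.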
Potency is the fitted concentration of half-maximal effect.

Compound	viability (% of control)	Potency
COC[C@]12CN(C)C3C4[C@H](OC)[C@H]1C3(C(OC)C[C@H]2O)[C@H]1C[C@@]2(O)[C@H](OC(=O)c3ccccc3)[C@@H]1[C@]4(O)[C@@H](O)[C@@H]2OC (some centres undefined)	82.1%	–
C/C=C(\C)C(O)C(C)/C=C(C)/C=C/C/C(C)=C/Cc1nc(OC)c(OC)c(O[C@@H]2O[C@@H](C)[C@H](O)[C@@H](O)[C@H]2O)c1C (some centres undefined)	–	0.1 µM (active)
C=C(CO)C(=O)O[C@H]1CC(=C)[C@@H]2C[C@H](O)C(=C)[C@@H]2[C@H]2OC(=O)C(=C)[C@@H]21	–	1.8 µM (active)
Nc1ccn(CC(CO)OCP(=O)(O)O)c(=O)n1 (centres undefined)	80.7%	–
CCCSP(=O)(OCC)SCCC	–	0.016 µM (active)
CC(=O)OC[C@]12[C@H](OC(C)=O)C(=O)[C@@H]3[C@@H](O)[C@@]14O[C@@]3(C)COC(=O)c1cccnc1[C@@H](C)[C@H](C)C(=O)O[C@@H]([C@H](OC(C)=O)[C@@H]2OC(C)=O)[C@]4(C)O	–	5.44 µM (active)
C=C1C(=O)O[C@@H]2[C@H]3C(=C)[C@@H](O)C[C@H]3C(=C)C[C@@H](O)[C@@H]12	–	3.66 µM (active)
COC1CC(O[C@H]2CC[C@]3(C=O)C4CC[C@]5(C)[C@@H](C6=CC(=O)OC6)CC[C@]5(O)[C@@H]4CC[C@@H]3C2)OC(C)C1O[C@@H]1O[C@H](CO)[C@@H](O[C@@H]2O[C@H](CO)[C@@H](O)[C@H](O)[C@H]2O)[C@H](O)[C@H]1O (some centres undefined)	–	0.174 µM (active)
CC1N=C(N)OC1c1ccccc1 (centres undefined)	84.4% [at 91.9 µM]	–
CC/C=C/C=C/C1(C)OC(OC)=C(C(=O)C2C(C)C(=O)c3cc(OC)c(O)c(O)c3C2(C)O)C1=O (centres undefined)	–	10 µM (active)
C[C@H]1C(=O)O[C@H]2[C@H](O)[C@]34C5OC(=O)[C@]3(O[C@@H]3OC(=O)[C@H](O)C34[C@H](C(C)(C)C)[C@H]5O)C12O (some centres undefined)	93.7% [at 17.3 µM]	–
O=C(O)P(=O)(O)O	–	inactive
COC(=O)C12C(=O)C(C)(O)C(=O)C1(C)C(C)=CC1C34CCC(OC3=O)C(C)(C)C4CCC12C (centres undefined)	75.9% [at 17.3 µM]	–
C=C1C2(C)CC3C(C)(O)C4=CC(=O)OC(C)(C)C4=CCC3(C)C13C(=O)OC(C)C3(O)C2=O (centres undefined)	65.4% [at 17.3 µM]	–
CC(=O)OC1CC(O)C(C)(C)C2CC(OC(C)=O)C3(C)C(CCC4(C)C(c5ccoc5)C(=O)C5OC543)C12C (centres undefined)	69.8% [at 17.3 µM]	–
CC(C)(C)[C@]1(O)C[C@@H]2OC(=O)C[C@@]23C(=O)O[C@@H]2OC(=O)[C@@H](O)[C@]213	80.8%	–
CO[C@@H]1[C@H](O)[C@@H](O[C@@H]2C[C@H]3CC[C@@H]4C(CC[C@]5(C)[C@@H](C6=CC(=O)OC6)CC[C@]45O)[C@@]3(C)[C@H](O)C2)O[C@H](C)[C@@H]1O[C@@H]1O[C@H](CO)[C@@H](O)[C@H](O)[C@H]1O (some centres undefined)	–	0.0968 µM (active)
O=C(NCCN1CCC2(CC1)C(=O)NCN2c1cccc(F)c1)c1ccc2ccccc2c1	–	9.2 µM (active)
CO[C@@H]1C[C@H](O[C@H]2CC[C@@]3(C)C(CCC4C3CC[C@]3(C)[C@@H](C5=CC(=O)OC5)[C@@H](OC(C)=O)CC43O)C2)O[C@H](C)[C@@H]1O[C@H]1O[C@H](CO[C@@H]2O[C@H](CO)[C@@H](O)[C@H](O)[C@H]2O)[C@@H](O)[C@H](O)[C@H]1O (some centres undefined)	–	0.31 µM (active)
C=C(CO)C(=O)O[C@H]1C/C(C)=C/CC/C(CO)=C/[C@H]2OC(=O)C(=C)[C@H]12	84.4%	–

Compound	viability (% of control)	Potency
C/C=C(\C)C(=O)OC1CC2C(C)(C)OC(=O)CC(OC(C)=O)C2(C)C2CC(OC(=O)C(C)C)C3(C)C(c4ccoc4)CC4OC43C12C (centres undefined)	63.9% [at 17.3 µM]	–
NC(=O)c1ncn2c1CN=C(c1ccccc1Br)c1cc(F)ccc1-2	–	20.6 µM (active)
C[C@]12CCC(=O)C=C1CC[C@@H]1[C@@H]2[C@@H](O)C[C@]2(C)C(=O)CC[C@@H]12	82.3%	–
COC(=O)C1(C)CCC(O)C2(C)c3c(O)cc(C(C)C)cc3C(O)C(OC(C)=O)C12 (centres undefined)	61% [at 17.3 µM]	–
C[C@H]1O[C@@H](n2cnc3c(N)ncnc32)C[C@@H]1O	38.1%	–
COC1C=CC23c4cc5c(cc4COC2(O)CN(C)C3C1)OCO5 (centres undefined)	72.2%	–
CC[C@@H](C)[C@H]1C(=O)O[C@H](C(C)C)C(=O)N(C)[C@@H](C(C)C)C(=O)O[C@H](C(C)C)C(=O)N(C)[C@@H](C(C)C)C(=O)O[C@H](C(C)C)C(=O)N1C	–	5.44 µM (active)
O=C1Nc2ccc3ncsc3c2/C1=C/c1cnc[nH]1	–	0.082 µM (active)
C[C@]12CC[C@H](O[C@@H]3O[C@H](CO)[C@@H](O)[C@H](O)[C@H]3O)CC1=CC[C@@H]1C2CC[C@]2(C)[C@@H](C3=CC(=O)OC3)CC[C@]12O (some centres undefined)	–	2.73 µM (active)
CC(=O)O[C@@H]1[C@@H](O)[C@H]2O[C@@H]3C=C(C)[C@@H](O)C[C@]3(CO)[C@]1(C)[C@]21CO1	–	0.321 µM (active)
CC1Oc2cc3c(-c4c(O)cc(O)c5c(O)c6c(cc45)OC(C)C(C)C6=O)c(O)cc(O)c3c(O)c2C(=O)C1C (centres undefined)	–	5.17 µM (active)
CC(=O)O[C@@H]1CC2C(C)(C)C(=O)C=C[C@]2(C)C2CC[C@]3(C)C(=CC(=O)O[C@H]3c3ccoc3)[C@@]21C (some centres undefined)	–	11.6 µM (active)
O=C1C[C@@H]2OCC=C3CN4CC[C@]56c7ccccc7N1[C@H]5[C@H]2[C@H]3C[C@H]46	61%	–
CN(CC[C@H](N)CC(=O)N[C@H]1C=C[C@@H](n2ccc(N)nc2=O)O[C@@H]1C(=O)O)C(=N)N	83.5% [at 9.25 µM]	–
CN1Cc2c(ccc3c2OCO3)[C@@H]2[C@H]1c1cc3c(cc1C[C@@H]2O)OCO3	–	3.21 µM (active)
CC(C)(NC(=O)[C@@H](N)Cc1ccc(O)cc1)C(=O)N[C@@H](Cc1cc2ccccc2[nH]1)C(=O)N[C@@H](Cc1ccccc1)C(=O)O	–	3.35 µM (active)
CN1C(=O)[C@@H](Cc2c[nH]c3ccccc23)N=C(c2ccccc2F)c2ccccc21	–	20.6 µM (active)
C/C=C(\C)C(=O)O[C@H]1CC2C(=C1C)[C@H]1OC(=O)[C@](C)(O)[C@]1(O)[C@H](OC(=O)CCC)C[C@@]2(C)OC(C)=O (some centres undefined)	–	1.78 µM (active)
COC(=O)[C@@]12C(=O)C(C)C(=O)[C@]1(C)C(C)=C[C@H]1[C@]3(C=O)CC[C@H](OC(C)=O)C(C)(C)[C@H]3CC[C@@]12C (some centres undefined)	56.9% [at 17.3 µM]	–
